Source: ChEMBL document CHEMBL3988442, “University of Dundee, Small-Polar-MMV Screening Library” (2021)
For some assays here: Results with a measured potency or affinity are listed apart.

How the values were obtained:
Set-up in all cases: scale not given: direction of the effect not stated beside the values
[1] = biological target: Protein translocase subunit SecA (Escherichia coli (strain K12)) (UniProt P10408); assay: Assay to Identify E. coli SecA ATPase Inhibitors; format: functional; conditions: 30 µM
[2] = biological target: T1, Ubiquitin-activating enzyme e1, putative (Leishmania donovani (strain BPK282A1)) (UniProt E9BSI1); assay: Leishmania donovani Ubiquitin Activating Enzyme (LdE1); format: functional; conditions: 30 µM
T1 sequence (whole entry): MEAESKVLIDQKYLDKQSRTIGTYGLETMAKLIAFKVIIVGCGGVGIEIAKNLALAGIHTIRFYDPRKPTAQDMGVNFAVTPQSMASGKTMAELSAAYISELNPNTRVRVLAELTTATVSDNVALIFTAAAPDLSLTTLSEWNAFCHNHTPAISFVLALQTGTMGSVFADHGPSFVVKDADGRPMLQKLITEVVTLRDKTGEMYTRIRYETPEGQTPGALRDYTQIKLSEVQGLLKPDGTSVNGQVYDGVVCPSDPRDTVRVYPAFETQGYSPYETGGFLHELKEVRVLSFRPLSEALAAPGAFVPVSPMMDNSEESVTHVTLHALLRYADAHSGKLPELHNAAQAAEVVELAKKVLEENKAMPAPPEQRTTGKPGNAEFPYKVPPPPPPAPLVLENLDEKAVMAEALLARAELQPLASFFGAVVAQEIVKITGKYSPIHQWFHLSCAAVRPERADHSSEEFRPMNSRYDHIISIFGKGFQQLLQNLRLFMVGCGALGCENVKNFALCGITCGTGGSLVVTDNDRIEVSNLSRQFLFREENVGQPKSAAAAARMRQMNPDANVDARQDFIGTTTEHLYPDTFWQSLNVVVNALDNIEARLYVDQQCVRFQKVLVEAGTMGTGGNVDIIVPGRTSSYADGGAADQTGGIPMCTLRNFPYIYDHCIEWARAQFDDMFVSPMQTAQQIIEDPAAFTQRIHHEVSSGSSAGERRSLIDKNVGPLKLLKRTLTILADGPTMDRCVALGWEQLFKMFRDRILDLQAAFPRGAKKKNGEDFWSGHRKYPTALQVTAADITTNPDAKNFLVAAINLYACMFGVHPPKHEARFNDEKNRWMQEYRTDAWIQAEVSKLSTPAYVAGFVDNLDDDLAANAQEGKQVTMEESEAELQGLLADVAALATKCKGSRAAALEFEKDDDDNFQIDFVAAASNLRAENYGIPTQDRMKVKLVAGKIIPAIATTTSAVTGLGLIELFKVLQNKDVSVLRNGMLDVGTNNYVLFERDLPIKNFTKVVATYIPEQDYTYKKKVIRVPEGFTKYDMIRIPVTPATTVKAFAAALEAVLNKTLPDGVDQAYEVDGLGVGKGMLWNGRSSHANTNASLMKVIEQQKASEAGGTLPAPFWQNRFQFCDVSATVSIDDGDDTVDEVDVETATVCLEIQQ

[3] = biological target: AMP-activated protein kinase, AMPK (Homo sapiens) (UniProt P54646+O43741+P54619+Q9UGJ0+Q9Y478+Q13131+Q9UGI9); assay: AMP-dependent Kinase enzyme assay. An in vitro enzyme assay that detects ADP turnover that is directly proportional to AMPK activity. This uses naive AMPK that is activated during the assay with MK-8722; format: functional; conditions: 30 µM
[4] = biological target: Sialic acid-binding Ig-like lectin 9 (Homo sapiens) (UniProt Q9Y336); assay: Hs-Siglec9 ALPHAscreen SOP 20170721; conditions: 10 µM
[5] = test system: Trypanosoma cruzi; assay: Trypanosoma cruzi phosphomannomutase and mannose-1-phosphate guanylyltransferase assay; format: functional; conditions: 10 µM
[6] = biological target: T2, Arginase-2, mitochondrial (Homo sapiens) (UniProt P78540); assay: in vitro enzyme assay to detect the production of urea directly proportional to the activity of Arginase II; format: functional; conditions: 33.3 µM; also: in the data most compounds retested in dose-response had high values
T2 sequence (whole entry): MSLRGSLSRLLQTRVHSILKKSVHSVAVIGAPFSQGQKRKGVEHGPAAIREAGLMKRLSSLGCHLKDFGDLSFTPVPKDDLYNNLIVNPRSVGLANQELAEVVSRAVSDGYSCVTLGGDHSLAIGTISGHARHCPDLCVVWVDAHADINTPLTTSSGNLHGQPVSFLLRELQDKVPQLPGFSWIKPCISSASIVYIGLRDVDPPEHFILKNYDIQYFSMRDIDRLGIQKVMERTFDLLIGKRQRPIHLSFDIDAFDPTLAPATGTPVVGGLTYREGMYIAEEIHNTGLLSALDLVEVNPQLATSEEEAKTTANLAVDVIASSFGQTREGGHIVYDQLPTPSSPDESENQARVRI

[7] = biological target: T3, Proteasome subunit beta (Trypanosoma cruzi) (UniProt O96673); assay: Trypanosoma cruzi proteasome chymotrypsin-like activity (TcProtChymo) assay.; also: in the data most compounds retested in dose-response had high values; format: functional; conditions: 9.37 µM
T3 sequence (whole entry): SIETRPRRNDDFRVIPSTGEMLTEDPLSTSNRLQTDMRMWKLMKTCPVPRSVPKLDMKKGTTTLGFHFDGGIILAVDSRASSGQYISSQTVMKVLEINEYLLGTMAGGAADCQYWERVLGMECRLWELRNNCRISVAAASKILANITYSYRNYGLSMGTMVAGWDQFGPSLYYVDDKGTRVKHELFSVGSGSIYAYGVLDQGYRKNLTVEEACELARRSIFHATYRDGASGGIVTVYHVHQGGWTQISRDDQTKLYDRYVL

[8] = species on record: Homo sapiens; assay: To identify inhibition of the IFN signalling (Jak-Stat) pathway via expression of an eGFP reporter gene under the control of an IFN-stimulated response element (ISRE) containing MxA promoter.; format: functional; conditions: 30 µM
[9] = biological target: T4, Tyrosyl-tRNA synthetase, putative (Trypanosoma cruzi (strain CL Brener)) (UniProt Q4DSP6); assay: Trypanosoma cruzi tyrosyl tRNA synthetase (TcYRS) _High Tyrosine SOP; format: functional; conditions: 30 µM; also: in the data most compounds retested in dose-response had high values
T4 sequence (whole entry): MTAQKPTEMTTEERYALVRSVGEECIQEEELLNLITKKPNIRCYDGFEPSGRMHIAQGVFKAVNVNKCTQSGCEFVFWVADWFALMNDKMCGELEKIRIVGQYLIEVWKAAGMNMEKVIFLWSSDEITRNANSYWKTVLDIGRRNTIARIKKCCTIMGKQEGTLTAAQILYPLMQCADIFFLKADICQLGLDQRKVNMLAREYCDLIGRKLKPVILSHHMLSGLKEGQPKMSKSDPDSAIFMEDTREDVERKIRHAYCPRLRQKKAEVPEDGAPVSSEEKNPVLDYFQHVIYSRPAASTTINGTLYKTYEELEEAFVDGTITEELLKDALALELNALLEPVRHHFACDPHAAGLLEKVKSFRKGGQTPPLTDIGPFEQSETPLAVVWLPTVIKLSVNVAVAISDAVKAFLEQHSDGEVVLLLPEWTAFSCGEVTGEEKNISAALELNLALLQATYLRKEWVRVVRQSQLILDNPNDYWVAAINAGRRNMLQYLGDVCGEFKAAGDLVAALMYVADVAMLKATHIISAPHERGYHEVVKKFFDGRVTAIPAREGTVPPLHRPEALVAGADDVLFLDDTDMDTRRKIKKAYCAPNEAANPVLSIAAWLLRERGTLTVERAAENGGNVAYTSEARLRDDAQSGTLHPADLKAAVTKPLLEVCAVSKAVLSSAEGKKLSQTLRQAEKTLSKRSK

[10] = biological target: T4, Tyrosyl-tRNA synthetase, putative (Trypanosoma cruzi (strain CL Brener)); assay: Trypanosoma cruzi tyrosyl tRNA synthetase (TcYRS) SOP; format: functional; conditions: 30 µM
[11] = biological target: Chromo domain-containing protein 1 (Saccharomyces cerevisiae (strain ATCC 204508 / S288c) (Baker's yeast)) (UniProt P32657); assay: ScCHD-1 Enzyme Inhibition Assay; format: functional; conditions: 30 µM; also: in the data most compounds retested in dose-response had high values
Chain of Chromo domain-containing protein 1 (Saccharomyces cerevisiae (strain ATCC 204508 / S288c) (Baker's yeast)) (P32657 whole entry, the tested form may be a part): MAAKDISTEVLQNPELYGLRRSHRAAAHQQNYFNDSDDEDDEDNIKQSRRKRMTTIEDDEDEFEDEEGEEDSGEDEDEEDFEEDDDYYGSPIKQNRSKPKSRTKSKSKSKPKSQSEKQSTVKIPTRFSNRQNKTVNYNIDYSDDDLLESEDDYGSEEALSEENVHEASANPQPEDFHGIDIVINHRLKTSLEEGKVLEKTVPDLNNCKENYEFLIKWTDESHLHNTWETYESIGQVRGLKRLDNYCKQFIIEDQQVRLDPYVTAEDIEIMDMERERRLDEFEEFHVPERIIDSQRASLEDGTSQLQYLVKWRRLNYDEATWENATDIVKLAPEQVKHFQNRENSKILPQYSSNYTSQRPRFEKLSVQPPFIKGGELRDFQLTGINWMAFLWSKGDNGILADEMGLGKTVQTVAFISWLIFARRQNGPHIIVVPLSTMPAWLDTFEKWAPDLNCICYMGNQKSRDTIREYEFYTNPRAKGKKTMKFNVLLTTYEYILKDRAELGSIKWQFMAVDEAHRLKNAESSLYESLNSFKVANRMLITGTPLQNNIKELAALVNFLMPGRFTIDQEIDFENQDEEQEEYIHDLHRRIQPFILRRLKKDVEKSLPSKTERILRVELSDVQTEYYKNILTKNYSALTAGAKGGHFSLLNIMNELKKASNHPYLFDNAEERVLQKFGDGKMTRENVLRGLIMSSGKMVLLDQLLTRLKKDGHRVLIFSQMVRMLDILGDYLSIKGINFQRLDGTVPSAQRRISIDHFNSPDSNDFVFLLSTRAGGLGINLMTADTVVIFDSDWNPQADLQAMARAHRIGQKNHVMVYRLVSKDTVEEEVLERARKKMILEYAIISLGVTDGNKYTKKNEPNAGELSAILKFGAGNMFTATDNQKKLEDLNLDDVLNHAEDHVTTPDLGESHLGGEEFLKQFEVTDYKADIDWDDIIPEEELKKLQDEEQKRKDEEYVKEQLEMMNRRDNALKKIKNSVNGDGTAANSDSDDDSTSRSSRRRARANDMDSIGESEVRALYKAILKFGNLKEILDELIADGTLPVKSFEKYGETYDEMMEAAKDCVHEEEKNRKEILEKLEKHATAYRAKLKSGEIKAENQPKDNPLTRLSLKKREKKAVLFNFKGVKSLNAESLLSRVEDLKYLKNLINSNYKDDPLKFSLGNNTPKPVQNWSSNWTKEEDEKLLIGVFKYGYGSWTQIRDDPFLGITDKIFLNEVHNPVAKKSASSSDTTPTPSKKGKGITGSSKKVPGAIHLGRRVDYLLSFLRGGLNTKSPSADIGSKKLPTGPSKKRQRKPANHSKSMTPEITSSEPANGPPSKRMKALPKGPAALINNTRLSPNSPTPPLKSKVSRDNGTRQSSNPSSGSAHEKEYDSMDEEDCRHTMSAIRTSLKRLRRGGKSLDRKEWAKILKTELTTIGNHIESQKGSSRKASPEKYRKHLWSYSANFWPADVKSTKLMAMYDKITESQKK

Chain of Protein translocase subunit SecA (Escherichia coli (strain K12)) (P10408 whole entry): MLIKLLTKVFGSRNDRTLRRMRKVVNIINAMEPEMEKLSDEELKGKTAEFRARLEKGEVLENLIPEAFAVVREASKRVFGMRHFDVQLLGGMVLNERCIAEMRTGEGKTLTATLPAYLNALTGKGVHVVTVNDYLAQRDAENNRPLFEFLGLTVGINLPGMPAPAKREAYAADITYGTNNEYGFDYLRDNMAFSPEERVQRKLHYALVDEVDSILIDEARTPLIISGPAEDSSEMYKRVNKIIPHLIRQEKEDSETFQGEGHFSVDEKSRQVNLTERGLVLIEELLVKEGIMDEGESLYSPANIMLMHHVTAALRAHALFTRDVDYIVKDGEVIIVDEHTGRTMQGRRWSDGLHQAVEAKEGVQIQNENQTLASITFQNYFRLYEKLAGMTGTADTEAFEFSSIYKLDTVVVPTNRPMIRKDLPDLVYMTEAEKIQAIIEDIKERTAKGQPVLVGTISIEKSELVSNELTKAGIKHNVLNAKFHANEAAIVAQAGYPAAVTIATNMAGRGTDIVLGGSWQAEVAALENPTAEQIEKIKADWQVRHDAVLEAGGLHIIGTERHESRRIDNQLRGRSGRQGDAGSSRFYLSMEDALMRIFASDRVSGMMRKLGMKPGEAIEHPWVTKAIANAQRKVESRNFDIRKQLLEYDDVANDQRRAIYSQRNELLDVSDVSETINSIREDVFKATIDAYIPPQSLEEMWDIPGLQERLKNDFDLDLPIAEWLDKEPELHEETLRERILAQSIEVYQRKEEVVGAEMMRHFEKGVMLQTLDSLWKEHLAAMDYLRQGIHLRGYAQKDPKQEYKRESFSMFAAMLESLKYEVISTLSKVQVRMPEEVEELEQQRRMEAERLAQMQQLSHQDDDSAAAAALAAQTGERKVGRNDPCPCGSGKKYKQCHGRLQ
Chain of Sialic acid-binding Ig-like lectin 9 (Homo sapiens) (Q9Y336 whole entry): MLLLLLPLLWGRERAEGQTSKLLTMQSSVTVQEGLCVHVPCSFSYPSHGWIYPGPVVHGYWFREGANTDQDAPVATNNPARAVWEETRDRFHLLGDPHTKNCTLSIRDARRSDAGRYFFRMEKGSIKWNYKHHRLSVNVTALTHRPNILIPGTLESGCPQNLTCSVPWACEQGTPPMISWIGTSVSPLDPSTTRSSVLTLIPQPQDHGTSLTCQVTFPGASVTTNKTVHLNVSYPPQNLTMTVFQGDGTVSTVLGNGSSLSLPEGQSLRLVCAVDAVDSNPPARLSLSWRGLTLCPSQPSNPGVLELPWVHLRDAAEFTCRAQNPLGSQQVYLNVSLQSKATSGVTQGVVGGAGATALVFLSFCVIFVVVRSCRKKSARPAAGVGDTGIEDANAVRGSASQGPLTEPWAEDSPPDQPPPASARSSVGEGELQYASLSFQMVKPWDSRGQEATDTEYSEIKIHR

Row | SMILES | Percent Effect [1] | Percent Effect [2] | Percent Effect [3] | Percent Effect [4] | Percent Effect [5] | Percent Effect [6] | Percent Effect [7] | Percent Effect [8] | Percent Effect [9] | Percent Effect [10] | Percent Effect [11]
1 | Cc1ccc(CNC2CCN(CCc3ccncc3)CC2)s1 | -6.73% | -5.41% | -1.83% | 2.51% | -1.76% | 5.42% | 7.86% | 1.37% | 7.92% | 8.54% | -4.89%
2 | COc1ncccc1C(=O)N1CCCC(c2cc(C)[nH]n2)C1 (stereo unspecified) | -4.92% | 0% | -0.772% | -1.9% | -0.66% | -0.802% | 1.8% | 10.4% | 1.48% | -6.17% | 1.58%
3 | CCc1nccn1C1CCCN(C(=O)c2cc3nc(C)ccc3o2)C1 (stereo unspecified) | -7.55% | 8.11% | -3.48% | 4.87% | -6.7% | -4.81% | 4.87% | 32.4% | 3.45% | 3.7% | 0.188%
4 | c1ccc(Cn2cccn2)c(CNCC2CNc3ccnn3C2)c1 (stereo unspecified) | -5.51% | 10.4% | -9.17% | 10.9% | 13.5% | -4.63% | 13.3% | 3.57% | 16.5% | 21.9% | -11%
5 | COCCNC(=O)[C@H]1C[C@@H]2CCN(c3nncs3)C[C@H]2O1 | -0.719% | -8.11% | 6.18% | -4.67% | -1.37% | 1.67% | -0.254% | 7% | 5.94% | 6.1% | 1.42%
6 | Cc1nc(C)n(CC2CCCN(c3ncnc4[nH]ccc34)C2)n1 (stereo unspecified) | -4.25% | 11.4% | 69.9% | 5.73% | -4.21% | 0.645% | 15.8% | 42.8% | 6.25% | 5.06% | -4.67%
7 | CS(=O)(=O)N1CCC2(CN(C(=O)c3cccnc3)C2)C1 | -2.76% | 5.48% | -1.91% | 3.06% | -2.18% | -2.79% | 14.3% | 23.4% | 4.17% | 6.17% | -1.65%
8 | Cn1cc(NC(=O)Cn2c(CS(C)(=O)=O)nc3ccccc32)cn1 | -2.27% | 7.89% | 3.88% | 2.76% | 0.0974% | -1.18% | 12.6% | -13.6% | 3.19% | 13% | -3.67%
9 | CCOCC(=O)NC1(c2cccc(Br)c2)CC1 | -8.13% | 0% | 0.838% | 9.79% | -3.67% | -2.38% | 7.76% | 13.1% | -1.59% | -2.44% | -3.38%
10 | O=C(C1CCOCC1)N1C[C@@H]2[C@@H](C1)OCC(=O)N2CC1CC1 | -1.53% | -192% | 0.601% | -6.86% | -19.1% | 0.319% | 19.2% | -0.484% | -222% | -451% | -3.21%
11 | Cc1nnc(C2Cc3ccccc3CN2Cc2ncc(C(C)(C)C)o2)o1 (stereo unspecified) | -1.87% | 15.6% | 3.3% | -12.9% | -3.82% | -1.05% | 20.8% | 27.9% | 8.57% | 11.8% | -17.8%
12 | CC(C)C(C(=O)N1CCCN(Cc2nccn2C)CC1)N1CCCC1 (stereo unspecified) | -1.38% | 21.6% | -0.295% | -3.06% | -1.58% | -2.77% | 10.6% | 20% | 2.97% | 13.4% | -5.79%
13 | O=C(Cc1ccsc1)N1CCn2cc(CN3CCCC3)nc2C1 | -1.1% | 8.22% | -4.43% | 11.5% | 8.33% | -9.98% | 20.1% | -16% | 14.6% | 23.5% | -4.19%
14 | O=C(NCCNc1ccc(C(F)(F)F)cn1)c1cncc(Br)c1 | 1.84% | 15.6% | 50.8% | -7% | -4.8% | 3.58% | 12.5% | 27.5% | 13.3% | 30.6% | -20.7%
15 | CS(=O)(=O)N1CCOCC2(CN(Cc3ccsc3)CCO2)C1 (stereo unspecified) | -4.51% | 5.48% | -1.43% | 5.15% | 7.14% | -4.39% | 8.82% | 10.5% | 5.21% | 6.17% | -0.73%
16 | COc1ccc(C(=O)N2CCC(Nc3cccnn3)CC2)c(OC)c1 | 1.87% | -3.8% | 3.46% | 2.44% | -4.41% | 5.38% | 0.858% | 0.418% | -1.04% | 2.53% | -16%
